“And” between values parts separate entries of the source, which are not always exact repeats. Equal values may be shown once. Records with an inconclusive call do not appear. Unmarked numbers belong to inactive results. The source made the active and inactive calls. Calls follow the shape of the dose curve; as a rule, active = well fitted curve in the direction sought with a large enough effect in the repeat runs; inconclusive = weak or mixed curves; inactive = no such curve, though single readings can be large; an effect the other way counts as inactive or inconclusive.

The target of assay [1] is Cytochrome P450 2C9 (Homo sapiens) (UniProt P11712). In words: Cytochrome P450 Family 2 Subfamily C Member 9 (CYP2C9) small molecule antagonists: luciferase reporter qHTS assay (AID 1671198). As to activity change, negative = inhibition: series mostly up to about 120 µM. The essentials:
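CYP2C9 activity was measured with a P450-Glo proluciferin substrate. Enzyme–substrate mix was held with compound for 10 min at room temperature, then NADPH regeneration solution was added for 1 h at 37C. Luciferin product was read as luminescence.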

The target in assay [2] is Voltage-gated inwardly rectifying potassium channel KCNH2 (Homo sapiens) (UniProt Q12809). Kind of assay: Human Ether-a-go-go-Related Gene (hERG) channel small molecule antagonists: fluorescence cell-based qHTS assay (AID 1671200).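 As to activity change, negative = inhibition: hERG-expressing U2OS cells given a thallium stimulus after FluxOR II dye loading; series mostly up to about 77 µM.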 In short, it runs like this:
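Kinetic two-minute fluorescence traces, sampled at 1 s, were collected following thallium stimulus of U2OS cells (1000 per well) that had been cultured overnight at 37 C and loaded with FluxOR II.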
(In general: Block of hERG is tested as a sign of cardiac risk.)

The target in assay [3] is Cytochrome P450 3A4 (Homo sapiens) (UniProt P08684). In words: Cytochrome P450 Family 3 Subfamily A Member 4 (CYP3A4) small molecule antagonists: luciferase reporter qHTS assay (AID 1671201). As to activity change, negative = inhibition: series mostly up to about 120 µM. The essentials: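 Proluciferin-to-luciferin conversion by CYP3A4, NADPH-regenerated, 1 h RT; luminescence read as RLU. Ketoconazole as control.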
Sequence of Cytochrome P450 3A4 (Homo sapiens) (P08684 whole entry, looked up): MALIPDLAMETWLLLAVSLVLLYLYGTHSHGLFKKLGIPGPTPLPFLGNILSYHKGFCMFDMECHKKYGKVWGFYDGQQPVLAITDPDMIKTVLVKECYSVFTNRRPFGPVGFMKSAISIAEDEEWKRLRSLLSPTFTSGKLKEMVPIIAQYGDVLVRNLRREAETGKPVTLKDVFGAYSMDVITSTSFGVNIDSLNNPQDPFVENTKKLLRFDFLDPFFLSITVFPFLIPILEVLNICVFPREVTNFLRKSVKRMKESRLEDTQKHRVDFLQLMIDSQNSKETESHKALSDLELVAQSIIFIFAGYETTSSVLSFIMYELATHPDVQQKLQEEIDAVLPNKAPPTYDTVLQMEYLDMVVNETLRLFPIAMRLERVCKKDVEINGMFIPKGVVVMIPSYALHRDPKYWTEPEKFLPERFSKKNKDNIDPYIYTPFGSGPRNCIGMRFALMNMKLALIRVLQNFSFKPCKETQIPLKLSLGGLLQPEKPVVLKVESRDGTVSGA
Assay [4] has as its target Cytochrome P450 1A2 (Homo sapiens) (UniProt P05177). Kind of assay: Cytochrome P450 Family 1 Subfamily A Member 2 (CYP1A2) small molecule antagonists: luciferase reporter qHTS assay (AID 1671199). As to activity change, negative = inhibition: series mostly up to about 120 µM. The essentials: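 Compounds were incubated with CYP1A2 and a luminogenic proluciferin substrate for 10 min at room temperature before the reaction was started with NADPH regeneration solution. After 1 h, detection reagent was added and light output, proportional to CYP activity, was recorded.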
On the technique in general: Reporter assays use an easily measured gene product as a stand-in for the process of interest.
% is scaled to controls: 0 for no effect and ±100 for the full control effect; potency is read from the fitted curve at half-maximal effect.
Also: nearly all actives have a fitted effect of over 50% in size.

Sequence of Cytochrome P450 2C9 (Homo sapiens) (P11712 whole entry, looked up): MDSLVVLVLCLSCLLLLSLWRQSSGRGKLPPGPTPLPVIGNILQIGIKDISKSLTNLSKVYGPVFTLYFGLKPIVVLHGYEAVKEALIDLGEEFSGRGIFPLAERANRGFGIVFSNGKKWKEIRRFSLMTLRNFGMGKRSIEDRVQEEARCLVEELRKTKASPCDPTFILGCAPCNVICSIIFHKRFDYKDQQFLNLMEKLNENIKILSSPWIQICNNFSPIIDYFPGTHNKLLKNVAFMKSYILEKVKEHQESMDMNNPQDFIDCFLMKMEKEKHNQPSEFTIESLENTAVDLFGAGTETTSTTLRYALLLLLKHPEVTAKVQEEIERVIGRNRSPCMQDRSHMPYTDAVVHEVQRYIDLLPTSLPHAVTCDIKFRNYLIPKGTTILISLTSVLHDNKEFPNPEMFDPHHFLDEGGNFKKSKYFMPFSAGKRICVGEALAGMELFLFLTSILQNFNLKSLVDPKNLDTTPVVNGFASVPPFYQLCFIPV
Sequence of Voltage-gated inwardly rectifying potassium channel KCNH2 (Homo sapiens) (Q12809 whole entry, looked up): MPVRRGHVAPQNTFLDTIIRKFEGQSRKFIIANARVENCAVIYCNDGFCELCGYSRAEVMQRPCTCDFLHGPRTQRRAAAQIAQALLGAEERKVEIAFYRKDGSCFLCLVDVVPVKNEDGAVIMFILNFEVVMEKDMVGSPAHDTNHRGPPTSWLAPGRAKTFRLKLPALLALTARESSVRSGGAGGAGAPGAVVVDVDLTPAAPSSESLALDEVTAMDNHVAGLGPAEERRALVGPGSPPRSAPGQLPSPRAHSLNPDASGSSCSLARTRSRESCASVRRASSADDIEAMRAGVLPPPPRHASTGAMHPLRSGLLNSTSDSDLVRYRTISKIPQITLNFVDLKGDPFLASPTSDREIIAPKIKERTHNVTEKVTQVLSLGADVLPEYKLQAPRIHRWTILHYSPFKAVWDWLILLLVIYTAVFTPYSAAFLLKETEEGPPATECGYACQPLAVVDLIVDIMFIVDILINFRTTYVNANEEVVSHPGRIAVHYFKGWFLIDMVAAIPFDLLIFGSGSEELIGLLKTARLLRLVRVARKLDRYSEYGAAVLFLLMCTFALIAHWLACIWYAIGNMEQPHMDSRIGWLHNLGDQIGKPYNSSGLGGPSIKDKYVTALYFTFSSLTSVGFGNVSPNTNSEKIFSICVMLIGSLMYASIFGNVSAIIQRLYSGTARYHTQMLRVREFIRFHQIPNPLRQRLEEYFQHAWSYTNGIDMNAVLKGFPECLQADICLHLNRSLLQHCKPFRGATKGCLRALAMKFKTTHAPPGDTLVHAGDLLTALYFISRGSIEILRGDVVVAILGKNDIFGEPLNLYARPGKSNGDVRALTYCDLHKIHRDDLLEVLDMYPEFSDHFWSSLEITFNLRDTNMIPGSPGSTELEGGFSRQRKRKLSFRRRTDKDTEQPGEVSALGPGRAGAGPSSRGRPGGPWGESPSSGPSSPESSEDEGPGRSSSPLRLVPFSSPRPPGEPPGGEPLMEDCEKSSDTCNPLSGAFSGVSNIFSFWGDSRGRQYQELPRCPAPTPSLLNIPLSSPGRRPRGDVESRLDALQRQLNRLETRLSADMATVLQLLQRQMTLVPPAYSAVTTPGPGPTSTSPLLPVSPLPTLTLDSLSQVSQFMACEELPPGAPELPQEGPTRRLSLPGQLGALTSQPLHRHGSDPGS
Sequence of Cytochrome P450 1A2 (Homo sapiens) (P05177 whole entry, looked up): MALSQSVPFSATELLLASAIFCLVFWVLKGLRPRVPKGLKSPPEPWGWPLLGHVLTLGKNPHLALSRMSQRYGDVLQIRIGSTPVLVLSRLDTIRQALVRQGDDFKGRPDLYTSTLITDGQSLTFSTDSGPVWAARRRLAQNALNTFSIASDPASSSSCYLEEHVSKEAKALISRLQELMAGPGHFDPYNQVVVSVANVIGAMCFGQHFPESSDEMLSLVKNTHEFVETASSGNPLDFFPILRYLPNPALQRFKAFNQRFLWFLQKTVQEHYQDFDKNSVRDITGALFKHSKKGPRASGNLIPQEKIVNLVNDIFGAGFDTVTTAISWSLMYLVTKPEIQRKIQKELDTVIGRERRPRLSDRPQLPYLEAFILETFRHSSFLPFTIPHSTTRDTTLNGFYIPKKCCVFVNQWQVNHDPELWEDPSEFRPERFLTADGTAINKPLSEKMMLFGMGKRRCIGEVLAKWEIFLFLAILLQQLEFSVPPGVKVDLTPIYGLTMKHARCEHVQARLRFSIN

For the molecule `COc1nccnc1CC(C)C`, the Potency result in assay [1], in assay [2] and in assay [3] was “inactive” each time.

Consider `CCN=c1cc2oc3cc(NCC)c(C)cc3c(-c3ccccc3C(=O)OCC)c-2cc1C`, for which the Potency in assay [1] is 7.94 µM (active) and 12.6 µM (active); in assay [2], 2.45 µM (active) and 2.19 µM (active); in assay [3], 999 nM (active) and 2 µM (active).

For `CCc1ccc(O)c(C(C)(C)C)c1`, the Potency in assay [1] is 31.7 µM (active). For the same molecule, the Potency entry in assay [3] is “inactive”.

Take `CC(=O)c1ccccc1N`: the Potency result in assay [1], in assay [2] and in assay [3] was “inactive” in each case.

For the molecule `OCCCCl`, the Potency entry in assay [1], in assay [2] and in assay [3] was “inactive” throughout.

As to `Cc1cc(C)c(C=O)c(C)c1`, the Potency entry in assay [4], in assay [2] and in assay [3] was “inactive” in each case.

`Cc1ccc(-n2[nH]c(C)c(N=Nc3cccc(-c4cccc(C(=O)O)c4)c3O)c2=O)cc1C`: the Potency entry in assay [4] and in assay [3] was “inactive” throughout.

As for `CN1CCN(C2Cc3ccccc3Sc3ccc(Cl)cc32)CC1` (stereo not drawn), in assay [4], the Potency entry was “inactive”.

On to `CCCCCCCC/C=C\CCCCCCCC(=O)NCc1ccc(O)c(OC)c1`, for which the Potency in assay [4] is 15.5 µM (active). Besides, in assay [2], the Potency result was “inactive”.

On to `C=CCCCCCCC=C`, for which the Potency entry in assay [2] was “inactive”.

Turning to `C[C@H]1O[C@@H](O[C@H]2[C@@H](O)C[C@H](O[C@H]3[C@@H](O)C[C@H](O[C@H]4CC[C@@]5(C)[C@H](CC[C@@H]6[C@@H]5C[C@@H](O)[C@]5(C)[C@@H](C7=CC(=O)OC7)CC[C@]65O)C4)O[C@@H]3C)O[C@@H]2C)C[C@H](O)[C@@H]1O`, in assay [2], the Potency result is “inactive”.

As to `O=C1NCN(c2ccccc2)C12CCN(CCCC(c1ccc(F)cc1)c1ccc(F)cc1)CC2`, the Potency entry in assay [4] was “inactive”. For the same molecule, the Potency in assay [2] was 0.19 µM (active).

As to `C/C=C/C=N/NC(=O)c1ccncc1`, the Potency result in assay [4] and in assay [2] was “inactive” each time.

Turning to `Cc1c(-c2ccc(O)cc2)n(Cc2ccc(OCCN3CCCCCC3)cc2)c2ccc(O)cc12`, in assay [4], the Potency entry was “inactive”.

On to `Oc1cc2ccccc2cc1O`, for which the Potency in assay [4] was 31.7 µM (active). Besides, in assay [2], the Potency result was “inactive”.

Consider `CC(C)c1ccccc1N`, for which the Potency result in assay [4] and in assay [2] was “inactive” each time. For the same molecule, the Potency in assay [3] is 28.3 µM (active).

Turning to `CCCCCCCC/C=C/CCCOC(C)=O`, the Potency result in assay [2] and in assay [3] was “inactive” throughout.

For the molecule `CC1(C)C(=O)N(Br)C(=O)N1Br`, the Potency result in assay [2] and in assay [3] was “inactive” throughout.

For the molecule `C1CC(COCC2CO2)CCC1COCC1CO1` (stereo not drawn), the Potency entry in assay [3] is “inactive”.

Turning to `NC(=O)C(=O)N/N=C/c1ccc([N+](=O)[O-])o1`, the Potency entry in assay [4], in assay [2] and in assay [3] was “inactive” in each case.

For `Brc1ccccc1-c1ccccc1`, the Potency was 16.6 µM (active) in assay [4] and 31.4 µM (active) in assay [2]. Also, in assay [3], the Potency result is “inactive”.

For `C=CC(=O)OCC(O)COc1ccccc1` (stereo not drawn), in assay [4], the Potency was 35.6 µM (active). The Potency entry in assay [2] and in assay [3] was “inactive” in each case.

As for `CCCSS/C(CCO)=C(\C)N(C=O)Cc1cnc(C)nc1N`, the Potency result in assay [4] was “inactive”. Further, the Potency in assay [2] was 12 µM (active).

Turning to `CCOC(=O)COc1ccc(C)cc1`, in assay [4], the Potency was 39.9 µM (active). The Potency result in assay [2] and in assay [3] was “inactive” throughout.

As to `O=C(NO)c1ccccc1`, the Potency entry in assay [2] is “inactive”.

With `C=CC(=C)CC/C=C(\C)CCC=C(C)C`, the figures for the Potency in assay [4] and in assay [3] were 15.1 µM (active) and 16.9 µM (active), respectively. In addition, the activity change, negative = inhibition in assay [2] was -2.72% [at 15.8 µM].

Consider `CCCCCCCCCCCCCC[n+]1ccccc1`, for which the Potency in assay [4] was 71 µM (active); in assay [2] it was 5.49 µM (active).

As for `Clc1ccc(C(Cn2ccnc2)OCc2c(Cl)cccc2Cl)c(Cl)c1` (stereo not drawn), the Potency in assay [2] was 7.56 µM (active).

Consider `CN(Cc1cc(Br)cc(Br)c1N)C1CCCCC1`, for which the Potency was 32.3 µM (active) in assay [4] and 10.7 µM (active) in assay [2].

In the case of `COC(=O)C1=C(C)NC(C)=C(C(=O)OCCCN2CCC(c3ccccc3)(c3ccccc3)CC2)C1c1cccc([N+](=O)[O-])c1` (stereo not drawn), in assay [2], the Potency was 1.51 µM (active).

As for `Cc1nc(Nc2ncc(C(=O)Nc3c(C)cccc3Cl)s2)cc(N2CCN(CCO)CC2)n1`, the Potency entry in assay [4] and in assay [2] was “inactive” each time.

`C=CC(=C)CCC=C(C)C`: the Potency result in assay [4] is “inactive”.

On to `CCCCCCCCCCCCCOP(=O)(O)O`, for which the Potency result in assay [2] and in assay [3] was “inactive” in each case.

`Cc1cccc(C)c1NC(=O)CN1CCN(CCCC(c2ccc(F)cc2)c2ccc(F)cc2)CC1`: the Potency result in assay [4] was “inactive”.

For the molecule `[O]=[Zr]`, the Potency result in assay [2] and in assay [3] was “inactive” throughout.

With `CC(C)=CCCC(C)CCOC(=O)C(C)C` (stereo not drawn), the Potency entry in assay [4] and in assay [2] was “inactive” throughout.

With `CC(=O)OC(OC(C)=O)c1ccc([N+](=O)[O-])o1`, the Potency in assay [4] was 45.6 µM (active). The Potency result in assay [3] was “inactive”.

Consider `CC(C)(C)C1=CC(=O)C=C(C(C)(C)C)C1=O`, for which the Potency entry in assay [3] was “inactive”.

As for `Oc1c(Br)cc(Br)c2cccnc12`, the Potency entry in assay [2] and in assay [3] was “inactive” throughout.

Turning to `c1cc2c3c(c1)ccc1cccc(c13)C2`, the Potency in assay [4] was 3.63 µM (active). Moreover, the Potency result in assay [2] and in assay [3] was “inactive” throughout.

As to `COc1cc(C(C)C)c2c(c1)S(=O)(=O)N(COc1cc(=O)n3cccc(OCCN4CCCCC4)c3n1)C2=O`, in assay [3], the Potency was 0.301 µM (active).

`CCc1cccc(CC)c1N(COC)C(=O)CS(=O)(=O)O`: the Potency result in assay [4], in assay [2] and in assay [3] was “inactive” in each case.

In the case of `CC(C)N=C(N)/N=C(\N)Nc1ccc(Cl)cc1`, the Potency entry in assay [3] was “inactive”.

`CCOCN(C(=O)CS(=O)(=O)O)c1c(C)cccc1CC`: the Potency entry in assay [2] is “inactive”.

Consider `COc1ccccc1OCCNCC(O)COc1cccc2[nH]c3ccccc3c12` (stereo not drawn), for which, in assay [4], the Potency was 8.12 µM (active).

(Values after PubChem BioAssay (Tox21).)
